This is part of a sample that, as a whole, favours compounds with a hit. Of some 83,000 tested, about 20% had one in any assay.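 Assay: single dose, 48 h. Readout: percent growth (0 = no net growth; negative = cell death). Active: <10.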 Unmarked numbers belong to inactive results. Activity calls are given as the source filed them.
System: SK-MEL-5 melanoma
Test: NCI-60 one-dose screen, 48 h (100 = growth as untreated, 0 = no growth, -100 = all killed)
Details: 10 µM unless noted

Q: How did the growth turn out when COC(=O)/C(CCC=C(C)C)=C1\[C@@H](OC(C)=O)C[C@@]2(C)[C@H]1C/C(=N/O)[C@H]1[C@@]3(C)CC/C(=N\O)[C@@H](C)[C@@H]3CC[C@@]12C was run?
A: 98.9%

Q: How did the growth turn out when Nc1cccc(-c2ccc(COc3ccc(CC4SC(=O)NC4=O)cc3)cc2)c1 (stereo not given) was run?
A: 14.8%

Q: How did the growth turn out when CCOC(=O)c1cnn(CC(C)O)c1NC(=O)NCc1cccc(F)c1 (stereo not given) was run?
A: 100%

Q: How did the growth turn out when O=S(Nc1ccccc1)c1ccc(Cl)cc1 (stereo not given) was run?
A: 99.8%

Q: Which growth does the source give for CCOC(=O)C1=C(CC(O)c2ccc(OC)cc2OC)NC(=O)NC1c1ccccc1 (stereo not given) here?
A: 95.5%

Q: Which growth does the source give for CCn1cc(C(=O)O)c(=O)c2cc(F)c(N3CCN(CC(=O)Nc4ccccc4)C(C)C3)c(F)c21 (stereo not given) here?
A: 99.2%

Q: How did the growth turn out when CCN(CC)c1ccc(-c2cc(-c3cc(OC)c(OC)c(OC)c3)nc(N3CCC(O)CC3)c2C#N)cc1 was run?
A: -99.4% (active)

Q: Which growth does the source give for C=C(C)[C@@H]1CC[C@]2(C)[C@H](C=CC3=C4C[C@@](C)(CO)CC[C@]4(C)CC[C@]32C)[C@@]1(C)CCCN here?
A: 17.5%

Q: Which growth does the source give for CS(=O)/C(C#N)=C\C=C\c1cccc(Cl)c1 (stereo not given) here?
A: 32.3%

Q: CC1=C(Cl)C(=O)c2cc(C)ccc2C1=O was tested. Which growth did it give?
A: 101%

Q: With N#Cc1ccc(O)c(C2=NCC(c3ccc(-c4ccccc4)cc3)O2)c1 (stereo not given) as the compound, how does the growth read?
A: 3.96% (active)

Q: Which growth does the source give for CC[C@H](Nc1nc(N)nc(C)c1C#N)c1nc2cccc(CN(C)c3ncc(C(=O)NO)cn3)c2c(=O)n1-c1ccccc1 here?
A: -92.2% (active)

Q: For Cc1nc2ccccc2c(/C=C/c2ccc(F)cc2)c1C(=O)/C=C/c1ccccc1, which growth is on record?
A: 27.4%

Q: With O=C(CN1C(=O)S/C(=C\C(Cl)=C\c2ccccc2)C1=O)NC1CCS(=O)(=O)C1 (stereo not given) as the compound, how does the growth read?
A: 84.5%

Q: For Nc1[nH]nc2nc(-c3ccccc3)n3c4ccccc4nc3c12, which growth is on record?
A: 92.8%

Q: With CC(C)(C)OC(=O)CN1CCc2c(sc3ncnc(N4CCN(c5ccc(F)cc5)CC4)c23)C1 as the compound, how does the growth read?
A: 92%

Q: With N#Cc1nn(-c2cc(=O)[nH]c3ccc(Br)cc23)c(N)c1C#N as the compound, how does the growth read?
A: 101%

Q: How did the growth turn out when O=c1oc2ccccc2cc1-c1nn(-c2ccccc2)cc1-c1nn[nH]n1 was run?
A: 102%

Q: Which growth does the source give for COc1ccc(/C=N/NC(=O)Cn2c(-c3ccc(S(C)(=O)=O)cc3)nc3ccccc32)cc1 here?
A: 96.7%

Q: CC(C)n1c2ccc(Br)cc2c2c3c(c4c5ccccc5ccc4c21)C(=O)NC3=O was tested. Which growth did it give?
A: 90.7%

Q: How did the growth turn out when CCOC(=O)C1=C(c2ccccc2)N=C2N(c3ccccc3)N=C(C(C)=O)N2C1c1ccc(F)cc1 (stereo not given) was run?
A: 97.6%

Q: How did the growth turn out when COC1C(O)CC(OC2CC(OC3CC(O[C@@H]4C(=O)c5c(cc6cc(OC7CC(OC8CC(O)C(O)C(C)O8)C(O)C(C)O7)c(C)c(O)c6c5O)CC4[C@H](OC)[C@@H](O)C(C)=O)OC(C)C3O)OC(C)C2O)OC1C (stereo not given in full) was run?
A: -65.2% (active)

Q: Which growth does the source give for COC(=O)c1c2c(c(C)[n+]([O-])c1C)C(=O)C(NCc1ccccc1)=CC2=O here?
A: -84.9% (active)

Q: With Oc1nc(NCc2ccccc2)sc1/C=C1\C=Nc2ncccc21 as the compound, how does the growth read?
A: 70%

Q: Which growth does the source give for C=C1C(=O)O[C@H]2[C@H]1CC/C(COC(=O)/C=C\C(=O)NCc1ccc(Cn3c(=O)sn(CCCCl)c3=O)cc1)=C\CC[C@@]1(C)O[C@@H]21 here?
A: 102%

— PubChem BioAssay (NCI)
